Screens as filed in PubChem BioAssay.
TIM10 inh: growth inhibitors of isogenic TIM10 control yeast, primary screen, counter-screen for tim10-1 yeast inhibitor project, luminescence, uHTS; S. cerevisiae TIM10 strain growth, BacTiter-Glo luminescence, 24 h; 330,000 compounds, 1.4% hits; inhibition, % at 10 µM;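 active = inhibition of 40% or more at the single tested concentration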;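 also: wild-type TIM10 isogenic control strain grown at permissive 25 °C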
tim23-1 inh: growth inhibitors of tim23-1 mutant yeast, primary screen, luminescence, uHTS. S. cerevisiae tim23-1 growth, BacTiter-Glo luminescence, 24 h. inhibition, % at 20 µM. 330,000 compounds, 1.3% hits. AID 463212, 2010;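 active = growth inhibition of the mutant yeast at or above 50%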;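 also: temperature-sensitive mutant grown at 25 °C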
PfHsp90 set2: growth inhibition of PfHsp90-expressing yeast, primary screen, antimalarial PfHsp90 inhibitor project, S. cerevisiae, BacTiter-Glo luminescence, single point, set 2; BacTiter-Glo ATP, 48 h; yeast lacking PDR1 and PDR3 efflux regulators; inhibition, % at 9.4 µM; 310,000 compounds, 0.32% hits;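 active = every replicate shows inhibition above about 80%, whatever the replicate mean, limit read from the data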
tim10-1 inh: growth inhibitors of tim10-1 mutant yeast, primary screen, luminescence, uHTS; S. cerevisiae tim10-1 ts strain growth, BacTiter-Glo, 24 h; inhibition, % at 20 µM; 330,000 compounds, 2.2% hits;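 active = inhibition of at least 40%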;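 also: mutant grown at 25 °C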
B2AR ag: beta2AR agonists driving receptor internalization, primary screen, cell-based, FAP fluorogen, flow cytometry. Beta-2 adrenergic receptor (Homo sapiens), P07550. Am2.2-beta2AR cells. response, % (test concentration not listed). 340,000 compounds, 0.43% hits;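 active = response above a set limit, near 3 SD of response in nonfluorescent compounds, cut at about 42% in these data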
Target sequence (P07550 whole entry, looked up): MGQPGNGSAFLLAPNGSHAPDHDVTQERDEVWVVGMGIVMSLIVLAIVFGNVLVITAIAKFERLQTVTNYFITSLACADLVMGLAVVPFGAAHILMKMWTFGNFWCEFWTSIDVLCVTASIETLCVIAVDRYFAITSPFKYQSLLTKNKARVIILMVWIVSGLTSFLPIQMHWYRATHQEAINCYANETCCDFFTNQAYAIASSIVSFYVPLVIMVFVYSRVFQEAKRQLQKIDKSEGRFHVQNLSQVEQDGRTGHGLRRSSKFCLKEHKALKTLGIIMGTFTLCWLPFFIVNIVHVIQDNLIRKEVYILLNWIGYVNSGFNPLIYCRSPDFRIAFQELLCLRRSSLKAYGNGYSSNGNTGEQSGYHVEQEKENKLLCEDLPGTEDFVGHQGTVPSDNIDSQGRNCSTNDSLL
tim10-1 confirm: growth inhibitors of tim10-1 mutant yeast, confirmation, single concentration, luminescence, S. cerevisiae; inhibition, % at 20 µM; shares compounds with tim10-1 inh; 7,400 compounds, 56% hits; S. cerevisiae tim10-1 ts strain growth, BacTiter-Glo, 24 h; AID 463213, 2010;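 active = inhibition of yeast growth at or above a set limit in either of two repeat tests at 20 µM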;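 also: tim10-1 mutant grown at permissive 25 °C to find synthetic lethal compounds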
Of the large screens only hits and unclear results are named; the others gave an inactive call (follow-up assays come after a bar, where shown). Rows were chosen to be rich in hits. Some 3.8% of all compounds tested hit in one or more screens of this group.

CCCc1nn(C)c2c1C(c1cccnc1)C(C#N)=C(N)O2 (stereo unspecified)	tim10-1 inh 41.1 | tim10-1 confirm inactive
Cc1ccc(C(=O)N2CCC3(CC2)Oc2ccc(F)cc2C(=O)C32CC(c3cccnc3)=NO2)s1 (stereo unspecified)	tim10-1 inh 42 | tim10-1 confirm inactive
Cc1nc2ccccc2c2oc(C(=O)N3CCN(C(=O)c4ccco4)CC3)cc12	none
O=C(COC(=O)c1ccccc1C(=O)c1ccccc1)Nc1ccc(SC(F)F)cc1	tim10-1 inh 41 | tim10-1 confirm 31
CCc1cc(C(=O)N2CCN(c3ncc(C(F)(F)F)cc3Cl)CC2)sc1C	tim10-1 inh 41.7 | tim10-1 confirm 35.4
O=S(=O)(c1ccc2c(c1)CCN2)N1CCCC1	none
Cc1cccc(C)c1OC(=O)CCN1C(=O)C2C3C=CC(C4CC34)C2C1=O (stereo unspecified)	tim10-1 inh 41 | tim10-1 confirm inactive
Nc1ccc(C(=O)N/N=C/c2cccc(Oc3ccccc3)c2)cc1	none
Cc1ccc2c(c1)c(N=O)c(O)n2Cc1ccc(Cl)cc1	tim10-1 inh 49.2 | tim10-1 confirm 35.6
c1ccc(-c2nnc(-c3ccccc3)o2)cc1	none
N#Cc1c(-c2ccccc2)nc(SCc2ccc(Cl)cc2)[nH]c1=O	none
Cc1cccc(NC(=O)CSc2nccn2Cc2ccco2)c1C	none
O=C1CCC[C@@H]2Cc3nc4cc5c(cc4cc3[C@@H]3CCN1[C@H]23)OCO5	none (no result: TIM10 inh, tim23-1 inh, tim10-1 inh)
C#CCn1c(=NC(=O)CN2C(=O)CCC2=O)sc2cc(S(N)(=O)=O)ccc21	none
CCNC(=S)N/N=C(\C)c1cccc([N+](=O)[O-])c1	tim10-1 inh 44.3 | tim10-1 confirm inactive
Cc1cc(OC(=O)c2cc(F)c(F)cc2Cl)nc(C)n1	none
CCCCc1nnc(NC(=O)c2ccc3[nH]c(=O)c(=O)[nH]c3c2)s1	none
CC(C)OC(=O)c1c(NC(=O)c2ccco2)sc2c1CCCCC2	none
Cc1ccc(NS(=O)(=O)c2c(C)[nH]c(C)c2C(=O)N2CCCCC2)cc1F	none
COc1cc(C)nc(N(C)S(=O)(=O)c2ccccc2Cl)n1	tim10-1 inh 42.6 | tim10-1 confirm inactive
CCC(C)C1Nc2ccc(C(=O)NCCc3ccc(OC)c(OC)c3)cc2NC1=O (stereo unspecified)	none
O=S(=O)(NCc1ccc(F)cc1)c1ccc2c(c1)OCCO2	tim10-1 inh 53 (no result: PfHsp90 set2) | tim10-1 confirm 37
O=C(c1csc2c1CCCC2)N1CCN(c2ncccn2)CC1	none
CCOC(=O)/C(C#N)=C/c1c(N2CCN(c3ccccc3)CC2)nc2ccccn2c1=O	tim10-1 inh 43.6 | tim10-1 confirm inactive
COc1ccc2sc(N(CCCN(C)C)C(=O)c3ccc(S(=O)(=O)N4CCc5ccccc5C4)cc3)nc2c1	none
CCc1nc2ccc(C(=O)N3CCN(c4cccc(OC)c4)CC3)cc2nc1CC	tim10-1 inh 46 | tim10-1 confirm inactive
CN1C(=O)NC(=O)C1c1ccccc1 (stereo unspecified)	none (no result: TIM10 inh, tim23-1 inh, tim10-1 inh)
Cn1nnnc1SC(C(=O)Nc1ccc(F)cc1)c1ccccc1 (stereo unspecified)	none
COC(=O)c1c(NC(=O)C(=O)N2CCOCC2)sc2c1CCC2	none
O=C(CSc1nnnn1-c1ccccc1)N1CCCc2ccccc21	tim10-1 inh 43.4 | tim10-1 confirm inactive
CCC(=O)N1c2ccccc2[C@@H](N(C(C)=O)c2ccccc2)C[C@H]1C	none
CCOC(=O)C1(Cc2ccc(OC)cc2)CCN(C(=O)c2cc3ccccc3[nH]2)CC1	tim10-1 inh 41 | tim10-1 confirm inactive
COc1ccccc1NC(=O)/C(C#N)=C/c1c(C)nn(-c2ccc(F)cc2)c1Cl	none
COc1ccc(/C=N/NC(=O)COc2ccccc2-c2ccccc2)cc1	tim10-1 inh 45.0 | tim10-1 confirm inactive
Cc1cc(NC(=O)CCC(=O)N(CC(=O)NC2CCCC2)c2cccc(F)c2)no1	none
O=C(Nc1ccccc1Br)C1CC(=O)N(c2ccc3c4c(cccc24)CC3)C1 (stereo unspecified)	tim10-1 inh 41 | tim10-1 confirm 33
CCOc1ccc(-n2c(C)nc3cc(C(=O)NCc4ccc5c(c4)OCO5)ccc32)cc1	tim10-1 inh 47 | tim10-1 confirm 35
Cc1[nH]c(-c2ccc(F)cc2)cc1C(=O)N1CCN(c2ccccc2F)CC1	tim10-1 inh 47 | tim10-1 confirm 40
O=C(NC(=S)N1CCCCCC1)c1ccc(Cl)cc1Cl	tim10-1 inh 47.8 | tim10-1 confirm 30.5
CC[N+](C)(C)CC/C=C1/c2ccccc2Sc2ccc(Cl)cc21	none (no result: PfHsp90 set2)
Cc1ccccc1NC(=S)N(Cc1ccccn1)Cc1ccccc1Cl	tim10-1 inh 44.9 | tim10-1 confirm 34.4
CCCCn1c(N)c(N(CC(C)C)C(=O)CSc2nnc(C)n2-c2ccccc2)c(=O)[nH]c1=O	none (no result: TIM10 inh, tim23-1 inh, PfHsp90 set2, tim10-1 inh)
CCOC(=O)c1c(C)[nH]c(=S)c(C#N)c1-c1ccc(Cl)cc1	tim10-1 inh 54 | tim10-1 confirm inactive
COc1ccc([C@H]2[C@H](C(=O)C(C)(C)C)N3N=Cc4ccccc4C3C23C(=O)OC(C)(C)OC3=O)cc1 (stereo partly specified)	none
Cc1cccc(-n2ccnc2CN2CCC(CO)(Cc3ccccc3)CC2)c1	none
COc1ccc(NC(=O)c2cn(CCC#N)nc2-c2cccs2)cc1	tim10-1 inh 41 | tim10-1 confirm inactive
COc1cc(C(=O)N2CCN(c3cccc(C)c3C)CC2)cc(OC)c1OC	tim10-1 inh 42 | tim10-1 confirm inactive
CC(C)C1NC2(C(=O)c3ccccc3C2=O)C2C(=O)N(c3ccc(F)cc3)C(=O)C12 (stereo unspecified)	tim10-1 inh 40.2 | tim10-1 confirm 30.3
CCOc1ccccc1NC(=O)C(OC(=O)c1ccc(NC(=O)CC#N)cc1)c1ccccc1 (stereo unspecified)	none
CC(C)Oc1ccc(CNC(=S)Nc2ccccc2)cc1Cl	none
CN1/C(=C\C(=O)c2ccco2)c2ccccc2CC1(C)C	tim10-1 inh 46.6 | tim10-1 confirm inactive
O=C1C2ON(c3ccc(Cl)cc3)C(c3ccco3)C2C(=O)N1c1ccccc1 (stereo unspecified)	tim10-1 inh 44 | tim10-1 confirm 35
Cc1cccc(CNC(=O)c2ccc(NC(=O)C3=CSCCO3)cc2)c1	tim10-1 inh 50.1 | tim10-1 confirm inactive
CC(=O)Nc1ccc2c(c1)N(S(=O)(=O)c1cccs1)CCC2	none
O=C1OC(c2ccc(Cl)cc2)=N/C1=C\C=C\c1ccco1	none
COc1ccccc1NC(=O)Cn1c2ccccc2c2nc3n(c(=O)c21)CCS3	tim10-1 inh 42 (no result: PfHsp90 set2) | tim10-1 confirm inactive
Cc1nc(S(=O)(=O)c2ccc(Cl)cc2)c(N(C)C)o1	none
CCCCN(C(=O)C(C)Oc1ccc(Br)cc1)c1c(N)n(Cc2ccccc2)c(=O)[nH]c1=O (stereo unspecified)	none
CCCCNC(=S)Nc1ccc([N+](=O)[O-])cc1	tim10-1 inh 50 | tim10-1 confirm inactive
Cc1cc(-c2ccccc2)nc(N/N=C/c2ccccc2)n1	tim10-1 inh 40.5 | tim10-1 confirm inactive
